Experimental data: PubChem BioAssay (NCATS)
Results filed as inconclusive are left out. For some assays here: Potency and affinity values are given separately. Calls of active or inactive are those of the source. Unless noted, how the calls were made is not given here.

Assays:
[1] = Ebola virus entry assay, green fluorescence channel
[2] = Ebola virus entry assay, blue channel fluorescence
[3] = Ebola virus entry assay, ratio channel
[4] = Ebola virus entry assay, reporter ratio channel; Channel type: primary
[5] = Ebola virus entry assay, blue channel (ratio component)
[6] = qHTS assay for measurement of the activity of small molecule inhibitors on Zika virus induced Caspase-3 activity in human iPSC derived neural progenitor cells (hNPCs) (AID 1224857; active means well fitted inhibition curve with a large enough effect; further: % of control where 0% means no effect; nearly all actives have a fitted effect of over 65% in size); conditions: hNPCs ZIKV-induced caspase-3/7, Caspase-Glo luminescence, 6 h; series mostly up to 45.7 µM
Procedure, shortened: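 In medium with heparin 2 ug/ml and cyclopamine 2 uM, hNPCs (350 cells/well) received compound for one hour and then Zika virus at 2 FFU/cell; caspase activity was measured by Caspase-Glo 3/7 luminescence 6 h post-infection.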
Wherever efficacy is given: 0% is about no effect.

NCCc1ccc(O)c(O)c1
inactive: efficacy [1] 28.6% | outcome [2] | outcome [3] | outcome [4] | outcome [5]

CC[N+](CC)(CC)CCOc1ccc(/C=C/c2ccccc2)cc1
inactive: efficacy [1] 64.2% | outcome [2] | outcome [3] | outcome [5]
active: AC50 [4] 39.8 µM

Nc1c2c(nc3ccccc13)CCCC2O (stereo not given)
inactive: efficacy [1] 42.6% | outcome [2] | outcome [3] | outcome [4] | outcome [5]

NS(=O)(=O)c1ccc(N2CCCCS2(=O)=O)cc1
inactive: efficacy [1] -36.2% | outcome [2] | outcome [3] | outcome [4] | outcome [5]

O=C(NCC1CN(c2ccc(N3CCOCC3=O)cc2)C(=O)O1)c1ccc(Cl)s1 (stereo not given)
inactive: efficacy [1] 23% | outcome [2] | outcome [3] | outcome [4] | outcome [5]

CCCC(=O)O[C@]1(C(=O)CC)CC[C@H]2[C@@H]3CCC4=CC(=O)CC[C@]4(C)[C@H]3[C@@H](O)C[C@@]21C
inactive: efficacy [1] 46.1% | outcome [2] | outcome [3] | outcome [4] | outcome [5]

COc1cc(NS(=O)(=O)c2ccc(N)cc2)nc(OC)n1
inactive: efficacy [1] 31.6% | outcome [2] | outcome [3] | outcome [4] | outcome [5]

CCC(=O)O[C@]1(C(=O)COC)[C@@H](C)C[C@H]2[C@@H]3CCC4=CC(=O)C=C[C@]4(C)C3(F)[C@@H](O)C[C@@]21C (stereo not given in full)
inactive: efficacy [1] 67.5% | outcome [2] | outcome [4] | outcome [5]
active: AC50 [3] 7.94 µM

CCOCCn1c(N2CCCN(C)CC2)nc2ccccc21
active: AC50 [4] 39.8 µM
inactive: efficacy [1] 58.4% | outcome [2] | outcome [3] | outcome [5]

Nc1ccc2c(c1)CN1C(=O)c3ccccc3C1=N2
inactive: efficacy [1] 64.3% | outcome [2] | outcome [3] | outcome [4] | outcome [5]

O=C(COc1ccc(Cl)cc1)N1CCN(Cc2ccc3c(c2)OCO3)CC1
inactive: efficacy [1] 71.8% | outcome [2] | outcome [3] | outcome [5]
active: AC50 [4] 39.8 µM

CC(=O)N(CC(=O)N(C)C)c1ccccc1
inactive: efficacy [1] 35.3% | outcome [2] | outcome [3] | outcome [4] | outcome [5]

CN1CCOC(c2ccccc2)c2ccccc2C1 (stereo not given)
active: AC50 [4] 39.8 µM
inactive: efficacy [1] 45.6% | outcome [2] | outcome [3] | outcome [5]

Nc1cc(C(F)(F)F)ccc1S
inactive: efficacy [1] -31.2% | outcome [2] | outcome [3] | outcome [4] | outcome [5]

O=Cc1ccccc1C=O
inactive: efficacy [1] -22.6% | outcome [2] | outcome [3] | outcome [4] | outcome [5]

CC(=O)OCC(=O)[C@@]12N=C(C)O[C@@H]1C[C@H]1[C@@H]3CCC4=CC(=O)C=C[C@]4(C)[C@H]3[C@@H](O)C[C@@]12C
inactive: efficacy [1] 27% | outcome [2] | outcome [3] | outcome [4] | outcome [5]

CCCC(=O)OC[C@@H](OC(=O)CCC)[C@@H](OC(=O)CCC)[C@H](Cn1c2nc(=O)[nH]c(=O)c-2nc2cc(C)c(C)cc21)OC(=O)CCC
inactive: efficacy [1] 140% | outcome [2] | outcome [3] | outcome [4] | outcome [5]

C=C1C(=C/C=C2\CCC[C@]3(C)[C@@H]([C@H](C)/C=C/[C@@H](O)C4CC4)CC[C@@H]23)C[C@@H](O)C[C@@H]1O
inactive: efficacy [1] 59.6% | outcome [2] | outcome [3] | outcome [5]
active: AC50 [4] 39.8 µM

CC1=C(CC(=O)O)c2cc(F)ccc2/C1=C\c1ccc(S(C)(=O)=O)cc1
active: AC50 [4] 39.8 µM
inactive: efficacy [1] 40.3% | outcome [2] | outcome [3] | outcome [5]

Oc1ccc(/C=C/c2cc(O)cc(O)c2)cc1
inactive: efficacy [1] 48.9% | outcome [2] | outcome [3] | outcome [4] | outcome [5]

O=C(Nc1ccc([N+](=O)[O-])cc1)Nc1ccc([N+](=O)[O-])cc1
inactive: efficacy [1] -37.1% | outcome [2] | outcome [3] | outcome [4] | outcome [5]

CC1=C(C)C(=O)C(CCCCC#CCCCC#CCO)=C(C)C1=O
inactive: efficacy [1] 49.4% | outcome [2] | outcome [3] | outcome [4] | outcome [5]

CC(C)NCCCC1(C(N)=O)c2ccccc2-c2ccccc21
inactive: efficacy [1] 42.8% | outcome [2] | outcome [3] | outcome [4] | outcome [5]

Oc1cccc(-c2c3nc(c(-c4cccc(O)c4)c4ccc([nH]4)c(-c4cccc(O)c4)c4nc(c(-c5cccc(O)c5)c5ccc2[nH]5)CC4)C=C3)c1
inactive: efficacy [1] 82.1%
active: AC50 [2] 20 µM | AC50 [3] 22.4 µM | AC50 [4] 22.4 µM

C[C@@H]1C[C@H]2[C@@H]3CCC4=CC(=O)C=C[C@]4(C)[C@@]3(F)[C@@H](O)C[C@]2(C)[C@@]1(O)C(=O)COC(=O)c1ccncc1
active: AC50 [4] 39.8 µM
inactive: efficacy [1] 33.7% | outcome [2] | outcome [3] | outcome [5]

C=CCNc1nc(NCC=C)nc(N2CCN(C(c3ccc(F)cc3)c3ccc(F)cc3)CC2)n1
inactive: efficacy [1] 31% | outcome [2] | outcome [3] | outcome [4] | outcome [5]

COC(=O)c1nc(Cl)c(Cl)nc1N
inactive: efficacy [1] 66.4% | outcome [2] | outcome [5]
active: AC50 [3] 4.47 µM | AC50 [4] 4.47 µM

C[C@]12CCC(=O)C=C1[C@@H]1C[C@@H]1[C@H]1[C@@H]3[C@@H]4C[C@@H]4[C@@]4(CCC(=O)O4)[C@@]3(C)CC[C@@H]12
inactive: efficacy [1] 65.1% | outcome [2] | outcome [3] | outcome [5]
active: AC50 [4] 39.8 µM

CCN(CC)C(=O)Nc1ccc(OCC(O)CNC(C)(C)C)c(C(C)=O)c1 (stereo not given)
inactive: efficacy [1] -36% | outcome [2] | outcome [3] | outcome [4] | outcome [5]

O=C(/C=C/c1ccccc1)NCCO
inactive: efficacy [1] 100% | outcome [2] | outcome [3] | outcome [5]
active: AC50 [4] 39.8 µM

CCN(CC)CC(=O)Nc1c(C)cccc1C(=O)OC
inactive: efficacy [1] 26% | outcome [2] | outcome [3] | outcome [4] | outcome [5]

c1cnc(N2CCN(Cc3ccc4c(c3)OCO4)CC2)nc1
inactive: efficacy [1] 47.2% | outcome [2] | outcome [3] | outcome [4] | outcome [5]

CN1Cc2c(N)cccc2C(c2ccccc2)C1 (stereo not given)
inactive: efficacy [1] 99.7% | outcome [5]
active: AC50 [2] 17.8 µM | AC50 [3] 25.1 µM | AC50 [4] 25.1 µM

Nc1nc2ccccc2n1Cc1ccc(F)cc1
inactive: efficacy [1] 54.1% | outcome [2] | outcome [3] | outcome [5]
active: AC50 [4] 39.8 µM

O=C(Cn1ccnc1[N+](=O)[O-])NCCO
inactive: efficacy [1] -27.8% | outcome [2] | outcome [3] | outcome [4] | outcome [5]

CCCCC(=O)O[C@]1(C(=O)CO)CC[C@H]2[C@@H]3CCC4=CC(=O)CC[C@]4(C)[C@H]3[C@@H](O)C[C@@]21C
inactive: efficacy [1] 66.7% | outcome [2] | outcome [3] | outcome [4] | outcome [5]

Nc1ccc(C(=O)N2CC3CC(CN(Cc4ccccc4)C3)C2)cc1
inactive: efficacy [1] 68.8% | outcome [2] | outcome [3] | outcome [5]
active: AC50 [4] 31.6 µM

CCOC(=O)OC(C)OC(=O)[C@@H]1N2C(=O)[C@@H](NC(=O)[C@H](N)c3ccccc3)[C@H]2SC1(C)C (stereo not given in full)
inactive: efficacy [1] 47.6% | outcome [2] | outcome [3] | outcome [4] | outcome [5]

C[C@@H]1CCN(C(=O)[C@H](CCCN=C(N)N)NS(=O)(=O)c2cccc3c2NC[C@H](C)C3)[C@@H](C(=O)O)C1
inactive: efficacy [1] -39.7% | outcome [2] | outcome [3] | outcome [4] | outcome [5]

CCn1c(=O)c2c(nc(C=Cc3ccc(OC)c(OC)c3)n2C)n(CC)c1=O
inactive: efficacy [1] 44.2% | outcome [2] | outcome [3] | outcome [4] | outcome [5]

COc1ccc(S(=O)(=O)N2c3ccc(Cl)cc3[C@@](O)(c3ccccc3Cl)[C@H]2C(=O)N2CCC[C@@H]2C(N)=O)cc1OC
inactive: efficacy [1] 45% | outcome [5]
active: AC50 [2] 10 µM | AC50 [3] 10 µM | AC50 [4] 10 µM

CC1(C)O[C@@H]2C[C@H]3[C@@H]4C[C@H](F)C5=CC(=O)C=C[C@]5(C)[C@H]4[C@@H](O)C[C@]3(C)[C@]2(C(=O)CO)O1
inactive: efficacy [1] 79.9% | outcome [2] | outcome [3] | outcome [4] | outcome [5]

C[C@@H]1CC[C@H]2[C@@H](C)C(=O)O[C@@H]3O[C@@]4(C)CC[C@@H]1[C@]32OO4
inactive: efficacy [1] 76.3% | outcome [2] | outcome [3] | outcome [4] | outcome [5] | Potency [6]

C#C[C@]1(O)CC[C@H]2[C@@H]3[C@H](C)CC4=C(CCC(=O)C4)[C@H]3CC[C@@]21C
inactive: efficacy [1] 42.7% | outcome [2] | outcome [5]
active: AC50 [3] 15.8 µM | AC50 [4] 15.8 µM

COc1ccc2[nH]cc(CCN(C(C)C)C(C)C)c2c1
active: AC50 [2] 39.8 µM | AC50 [3] 31.6 µM | AC50 [4] 31.6 µM
inactive: efficacy [1] 45.7% | Potency [6]

O=C(CS)Nc1ccccc1
active: AC50 [4] 25.1 µM
inactive: efficacy [1] 30.5% | outcome [2] | outcome [3] | outcome [5]
